# Data taken from paper PMC7862700, “An all-to-all approach to the identification of sequence-specific readers for epigenetic DNA modifications on cytosine”.
# Legend:
# Experiment in all cases: DAPPL (digital affinity profiling via proximity ligation, sequencing); 10 mM Tris-HCl pH 7.5, 50 mM NaCl, 1 mM DTT, 4% glycerol, room temperature, 30 min; GST-TFs on glutathione beads, 16-mer random dsDNA library, 0.1% formaldehyde crosslink after washing; high values mean tight binding
# [1] = target: T1, FLI1 (Homo sapiens, UniProt Q01543 1-452); settings: protein: recombinant; tags: N-terminal GST; dsDNA, one strand shown
# T1 sequence: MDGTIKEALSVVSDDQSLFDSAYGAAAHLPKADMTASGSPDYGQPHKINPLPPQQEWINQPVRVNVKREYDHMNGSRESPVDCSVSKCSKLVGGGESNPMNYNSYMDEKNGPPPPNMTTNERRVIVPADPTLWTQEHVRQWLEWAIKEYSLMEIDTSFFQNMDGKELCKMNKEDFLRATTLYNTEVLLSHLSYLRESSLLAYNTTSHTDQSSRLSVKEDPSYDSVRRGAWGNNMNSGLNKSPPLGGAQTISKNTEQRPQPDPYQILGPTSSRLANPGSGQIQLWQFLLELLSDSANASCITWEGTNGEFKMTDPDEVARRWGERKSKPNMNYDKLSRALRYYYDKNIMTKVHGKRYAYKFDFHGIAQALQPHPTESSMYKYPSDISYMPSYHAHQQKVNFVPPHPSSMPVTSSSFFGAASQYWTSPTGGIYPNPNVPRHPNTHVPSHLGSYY
# In short: (§1)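 Binding signal is defined as a hexamer's read frequency for one factor over its frequency for the tag-only sample. To obtain reads, GST-fused human transcription factors were expressed in yeast, captured on glutathione beads, barcoded with DNA and pooled with that sample. Pools met 200 nmole of a 16-mer random double-stranded DNA library in Tris/NaCl/DTT/glycerol buffer for 30 min at room temperature before washing, 0.1% formaldehyde crosslinking, proximity ligation (BsaI/T4 ligase, 1 h, 37 °C), PCR and Illumina NextSeq500 sequencing.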
# [2] = target: T2, ELK1 (Homo sapiens, UniProt P19419 1-428); settings: protein: recombinant; tags: N-terminal GST; dsDNA, one strand shown
# T2 sequence: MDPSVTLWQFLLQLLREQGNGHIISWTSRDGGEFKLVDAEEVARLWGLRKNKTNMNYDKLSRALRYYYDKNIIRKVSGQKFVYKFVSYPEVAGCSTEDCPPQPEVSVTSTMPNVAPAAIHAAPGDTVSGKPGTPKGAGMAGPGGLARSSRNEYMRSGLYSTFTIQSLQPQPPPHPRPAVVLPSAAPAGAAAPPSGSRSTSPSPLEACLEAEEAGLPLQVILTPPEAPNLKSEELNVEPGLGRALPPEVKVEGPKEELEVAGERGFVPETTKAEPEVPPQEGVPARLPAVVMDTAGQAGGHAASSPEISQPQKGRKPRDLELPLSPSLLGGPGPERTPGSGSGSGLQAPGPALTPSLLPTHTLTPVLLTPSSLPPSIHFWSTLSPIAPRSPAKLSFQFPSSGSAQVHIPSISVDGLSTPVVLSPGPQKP
# In short: as §1
# [3] = target: T3, GABPA (Homo sapiens, UniProt Q06546 1-454); settings: protein: recombinant; tags: N-terminal GST; dsDNA, one strand shown
# T3 sequence: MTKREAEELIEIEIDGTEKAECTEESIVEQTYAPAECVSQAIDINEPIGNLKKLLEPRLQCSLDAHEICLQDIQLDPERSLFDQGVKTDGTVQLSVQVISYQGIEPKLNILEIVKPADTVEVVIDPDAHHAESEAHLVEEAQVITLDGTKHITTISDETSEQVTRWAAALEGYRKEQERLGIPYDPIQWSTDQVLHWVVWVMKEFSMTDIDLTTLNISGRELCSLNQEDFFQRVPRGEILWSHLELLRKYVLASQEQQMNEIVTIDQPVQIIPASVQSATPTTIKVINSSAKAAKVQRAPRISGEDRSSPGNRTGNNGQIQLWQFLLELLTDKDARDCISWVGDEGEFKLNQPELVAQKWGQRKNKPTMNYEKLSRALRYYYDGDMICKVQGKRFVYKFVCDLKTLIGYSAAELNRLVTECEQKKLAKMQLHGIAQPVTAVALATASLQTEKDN
# In short: as §1
# [4] = target: T4, ERG (Homo sapiens, UniProt P11308 1-479); settings: protein: recombinant; tags: N-terminal GST; dsDNA, one strand shown
# T4 sequence: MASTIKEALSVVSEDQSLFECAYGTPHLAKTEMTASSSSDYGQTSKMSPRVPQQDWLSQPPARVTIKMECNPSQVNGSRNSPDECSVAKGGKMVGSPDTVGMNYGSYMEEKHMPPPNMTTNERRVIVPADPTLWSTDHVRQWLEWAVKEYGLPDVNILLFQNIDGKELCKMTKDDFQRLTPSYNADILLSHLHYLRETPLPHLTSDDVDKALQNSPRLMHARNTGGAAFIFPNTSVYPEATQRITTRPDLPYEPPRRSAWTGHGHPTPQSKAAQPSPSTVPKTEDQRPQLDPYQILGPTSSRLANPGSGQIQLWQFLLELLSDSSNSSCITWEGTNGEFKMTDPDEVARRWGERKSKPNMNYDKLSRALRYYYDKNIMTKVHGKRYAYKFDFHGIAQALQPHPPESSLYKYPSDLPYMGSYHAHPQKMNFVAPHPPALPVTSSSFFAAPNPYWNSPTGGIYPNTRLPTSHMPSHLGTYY
# In short: as §1
# [5] = target: ELF1 (Homo sapiens, UniProt P32519 1-619); settings: protein: recombinant; tags: N-terminal GST; dsDNA, one strand shown
# Chain of ELF1 (P32519 whole entry): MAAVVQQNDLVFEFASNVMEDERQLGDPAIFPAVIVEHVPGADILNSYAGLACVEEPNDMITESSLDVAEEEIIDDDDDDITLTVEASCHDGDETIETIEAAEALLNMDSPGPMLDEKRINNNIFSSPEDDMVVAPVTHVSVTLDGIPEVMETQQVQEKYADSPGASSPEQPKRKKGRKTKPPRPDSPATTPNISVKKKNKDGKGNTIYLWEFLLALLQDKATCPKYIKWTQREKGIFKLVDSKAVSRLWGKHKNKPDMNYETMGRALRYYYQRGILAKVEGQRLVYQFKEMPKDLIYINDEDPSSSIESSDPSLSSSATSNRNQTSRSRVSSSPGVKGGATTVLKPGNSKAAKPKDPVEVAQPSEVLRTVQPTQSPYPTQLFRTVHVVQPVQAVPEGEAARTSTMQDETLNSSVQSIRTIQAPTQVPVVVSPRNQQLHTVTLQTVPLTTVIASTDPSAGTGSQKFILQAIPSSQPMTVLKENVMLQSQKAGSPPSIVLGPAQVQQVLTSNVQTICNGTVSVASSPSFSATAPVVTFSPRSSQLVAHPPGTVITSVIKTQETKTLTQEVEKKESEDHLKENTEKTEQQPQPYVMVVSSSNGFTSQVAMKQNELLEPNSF
# In short: as §1
# [6] = target: T5, EHF (Homo sapiens, UniProt Q9NZC4 1-300); settings: protein: recombinant; tags: N-terminal GST; dsDNA, one strand shown
# T5 sequence: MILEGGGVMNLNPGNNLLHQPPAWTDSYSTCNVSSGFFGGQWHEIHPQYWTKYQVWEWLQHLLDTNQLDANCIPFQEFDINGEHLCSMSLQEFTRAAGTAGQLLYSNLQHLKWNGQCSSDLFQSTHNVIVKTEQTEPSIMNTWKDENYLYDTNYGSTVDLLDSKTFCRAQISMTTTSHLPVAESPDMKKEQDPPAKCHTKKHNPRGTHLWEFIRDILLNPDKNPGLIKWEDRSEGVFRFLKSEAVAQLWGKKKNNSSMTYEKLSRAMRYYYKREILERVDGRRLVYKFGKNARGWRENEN
# In short: as §1
# [7] = target: SPI1 (Homo sapiens, UniProt P17947 1-270); settings: protein: recombinant; tags: N-terminal GST; dsDNA, one strand shown
# In short: as §1
# [8] = target: SPIB (Homo sapiens, UniProt Q01892 1-262); settings: protein: recombinant; tags: N-terminal GST; dsDNA, one strand shown
# Chain of SPIB (Q01892 whole entry): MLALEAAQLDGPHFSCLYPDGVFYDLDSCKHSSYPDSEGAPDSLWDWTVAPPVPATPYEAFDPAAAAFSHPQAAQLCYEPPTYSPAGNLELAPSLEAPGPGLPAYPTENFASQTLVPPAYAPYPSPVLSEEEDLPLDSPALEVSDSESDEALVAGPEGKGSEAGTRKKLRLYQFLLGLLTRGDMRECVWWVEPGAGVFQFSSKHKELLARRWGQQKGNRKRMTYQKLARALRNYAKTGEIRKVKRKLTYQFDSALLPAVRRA
# In short: as §1
# [9] = target: T6, ELK3 (Homo sapiens, UniProt P41970 1-407); settings: protein: recombinant; tags: N-terminal GST; dsDNA, one strand shown
# T6 sequence: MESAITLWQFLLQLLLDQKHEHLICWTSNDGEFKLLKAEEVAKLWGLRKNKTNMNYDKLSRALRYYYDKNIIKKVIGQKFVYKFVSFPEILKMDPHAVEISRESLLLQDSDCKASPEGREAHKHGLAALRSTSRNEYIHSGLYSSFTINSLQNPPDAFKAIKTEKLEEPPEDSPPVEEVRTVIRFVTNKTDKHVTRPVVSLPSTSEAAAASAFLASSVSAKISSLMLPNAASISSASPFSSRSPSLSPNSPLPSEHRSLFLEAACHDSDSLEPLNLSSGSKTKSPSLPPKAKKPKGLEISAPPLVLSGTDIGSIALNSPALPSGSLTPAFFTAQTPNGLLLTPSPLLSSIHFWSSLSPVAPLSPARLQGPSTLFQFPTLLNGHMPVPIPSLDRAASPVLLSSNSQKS
# In short: as §1
# [10] = target: T7, FEV (Homo sapiens, UniProt Q99581 1-238); settings: protein: recombinant; tags: N-terminal GST; dsDNA, one strand shown
# T7 sequence: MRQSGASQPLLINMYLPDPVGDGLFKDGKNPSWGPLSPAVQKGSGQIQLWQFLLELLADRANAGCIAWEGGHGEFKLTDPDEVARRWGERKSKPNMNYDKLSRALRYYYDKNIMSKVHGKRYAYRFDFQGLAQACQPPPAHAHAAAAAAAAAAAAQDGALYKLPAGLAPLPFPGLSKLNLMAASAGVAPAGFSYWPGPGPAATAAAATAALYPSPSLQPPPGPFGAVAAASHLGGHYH
# In short: as §1
# [11] = target: ETV5 (Homo sapiens, UniProt P41161 1-510); settings: protein: recombinant; tags: N-terminal GST; dsDNA, one strand shown
# Chain of ETV5 (P41161 whole entry): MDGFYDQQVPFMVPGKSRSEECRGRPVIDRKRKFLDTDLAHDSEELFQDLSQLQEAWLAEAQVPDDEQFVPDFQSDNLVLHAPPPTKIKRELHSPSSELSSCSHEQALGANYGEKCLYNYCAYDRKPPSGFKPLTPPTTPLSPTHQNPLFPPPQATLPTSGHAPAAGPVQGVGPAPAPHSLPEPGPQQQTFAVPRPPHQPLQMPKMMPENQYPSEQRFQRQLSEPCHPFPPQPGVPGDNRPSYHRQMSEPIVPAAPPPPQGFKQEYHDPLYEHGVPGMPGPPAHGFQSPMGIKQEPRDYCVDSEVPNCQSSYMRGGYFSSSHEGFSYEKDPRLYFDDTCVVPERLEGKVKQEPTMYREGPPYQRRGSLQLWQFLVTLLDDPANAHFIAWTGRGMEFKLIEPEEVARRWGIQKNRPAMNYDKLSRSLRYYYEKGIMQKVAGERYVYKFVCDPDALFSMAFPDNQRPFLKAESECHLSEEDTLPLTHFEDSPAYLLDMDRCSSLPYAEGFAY
# In short: as §1
# [12] = target: HSF1 (Homo sapiens, UniProt Q00613 1-529); settings: protein: recombinant; tags: N-terminal GST; chain copies: 3; dsDNA, one strand shown
# Chain of HSF1 (Q00613 whole entry): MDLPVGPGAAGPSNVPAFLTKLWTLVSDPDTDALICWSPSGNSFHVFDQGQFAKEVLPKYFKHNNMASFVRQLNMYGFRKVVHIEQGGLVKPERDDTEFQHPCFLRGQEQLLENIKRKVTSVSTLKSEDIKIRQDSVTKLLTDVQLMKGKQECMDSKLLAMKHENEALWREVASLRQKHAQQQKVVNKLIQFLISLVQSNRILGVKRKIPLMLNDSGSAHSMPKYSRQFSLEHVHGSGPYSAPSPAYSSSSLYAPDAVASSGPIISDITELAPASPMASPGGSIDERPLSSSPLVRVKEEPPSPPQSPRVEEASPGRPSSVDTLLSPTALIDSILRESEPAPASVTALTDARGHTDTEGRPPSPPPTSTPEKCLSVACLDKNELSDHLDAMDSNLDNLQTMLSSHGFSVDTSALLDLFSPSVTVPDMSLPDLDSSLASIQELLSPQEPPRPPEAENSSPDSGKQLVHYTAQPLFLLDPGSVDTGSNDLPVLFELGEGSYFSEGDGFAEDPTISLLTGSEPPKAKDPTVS
# In short: as §1
# [13] = target: T8, SPIC (Homo sapiens, UniProt Q8N5J4 1-248); settings: protein: recombinant; tags: N-terminal GST; dsDNA, one strand shown
# T8 sequence: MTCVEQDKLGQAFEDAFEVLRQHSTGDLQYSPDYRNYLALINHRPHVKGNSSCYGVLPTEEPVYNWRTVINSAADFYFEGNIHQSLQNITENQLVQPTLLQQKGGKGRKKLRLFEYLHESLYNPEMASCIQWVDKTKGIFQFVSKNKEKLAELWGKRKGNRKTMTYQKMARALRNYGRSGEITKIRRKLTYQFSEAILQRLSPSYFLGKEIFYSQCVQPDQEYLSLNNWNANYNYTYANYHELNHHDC
# In short: as §1
# [14] = target: ELF4 (Homo sapiens, UniProt Q99607 1-663); settings: protein: recombinant; tags: N-terminal GST; dsDNA, one strand shown
# Chain of ELF4 (Q99607 whole entry): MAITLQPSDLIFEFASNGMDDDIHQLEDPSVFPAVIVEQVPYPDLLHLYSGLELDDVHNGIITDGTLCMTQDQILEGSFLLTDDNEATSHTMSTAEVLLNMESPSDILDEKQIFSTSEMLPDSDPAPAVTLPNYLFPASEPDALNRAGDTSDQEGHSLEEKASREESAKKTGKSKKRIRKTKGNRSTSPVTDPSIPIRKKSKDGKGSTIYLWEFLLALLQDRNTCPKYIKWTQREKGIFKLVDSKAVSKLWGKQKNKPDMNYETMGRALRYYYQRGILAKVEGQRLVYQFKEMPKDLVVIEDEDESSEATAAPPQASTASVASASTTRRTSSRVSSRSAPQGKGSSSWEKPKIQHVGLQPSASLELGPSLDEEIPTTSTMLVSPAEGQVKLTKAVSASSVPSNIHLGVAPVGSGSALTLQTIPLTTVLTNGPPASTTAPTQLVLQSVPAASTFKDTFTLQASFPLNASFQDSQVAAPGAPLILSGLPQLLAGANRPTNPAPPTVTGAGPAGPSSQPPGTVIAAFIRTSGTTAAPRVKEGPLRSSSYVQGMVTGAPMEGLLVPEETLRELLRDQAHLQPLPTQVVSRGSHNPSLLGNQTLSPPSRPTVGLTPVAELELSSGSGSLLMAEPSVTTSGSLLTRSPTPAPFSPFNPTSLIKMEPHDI
# In short: as §1
# [15] = target: T9, ELK4 (Homo sapiens, UniProt P28324-2 1-405); settings: protein: recombinant; tags: N-terminal GST; dsDNA, one strand shown
# T9 sequence: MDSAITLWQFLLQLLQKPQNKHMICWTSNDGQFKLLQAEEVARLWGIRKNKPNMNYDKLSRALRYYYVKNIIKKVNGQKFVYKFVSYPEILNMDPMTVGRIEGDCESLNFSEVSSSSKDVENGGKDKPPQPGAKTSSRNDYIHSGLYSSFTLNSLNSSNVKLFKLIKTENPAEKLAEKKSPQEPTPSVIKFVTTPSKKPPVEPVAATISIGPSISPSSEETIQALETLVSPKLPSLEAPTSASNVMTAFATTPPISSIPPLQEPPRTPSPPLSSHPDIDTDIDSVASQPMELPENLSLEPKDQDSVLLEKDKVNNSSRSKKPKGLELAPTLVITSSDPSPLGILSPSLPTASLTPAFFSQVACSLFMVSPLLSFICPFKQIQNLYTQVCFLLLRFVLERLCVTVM
# In short: as §1
# [16] = target: T10, ETV2 (Homo sapiens, UniProt O00321 1-342); settings: protein: recombinant; tags: N-terminal GST; dsDNA, one strand shown
# T10 sequence: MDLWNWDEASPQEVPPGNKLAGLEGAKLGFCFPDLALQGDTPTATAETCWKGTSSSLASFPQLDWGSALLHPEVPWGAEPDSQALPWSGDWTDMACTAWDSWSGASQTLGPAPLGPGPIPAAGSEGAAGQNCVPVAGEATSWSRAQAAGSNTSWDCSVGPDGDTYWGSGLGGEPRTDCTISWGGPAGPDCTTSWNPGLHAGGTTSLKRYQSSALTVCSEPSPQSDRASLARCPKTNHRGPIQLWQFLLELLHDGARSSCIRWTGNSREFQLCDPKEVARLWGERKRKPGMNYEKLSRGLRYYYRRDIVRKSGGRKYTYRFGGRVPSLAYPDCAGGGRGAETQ
# In short: as §1
# [17] = target: T11, ELF3 (Homo sapiens, UniProt P78545 1-371); settings: protein: recombinant; tags: N-terminal GST; dsDNA, one strand shown
# T11 sequence: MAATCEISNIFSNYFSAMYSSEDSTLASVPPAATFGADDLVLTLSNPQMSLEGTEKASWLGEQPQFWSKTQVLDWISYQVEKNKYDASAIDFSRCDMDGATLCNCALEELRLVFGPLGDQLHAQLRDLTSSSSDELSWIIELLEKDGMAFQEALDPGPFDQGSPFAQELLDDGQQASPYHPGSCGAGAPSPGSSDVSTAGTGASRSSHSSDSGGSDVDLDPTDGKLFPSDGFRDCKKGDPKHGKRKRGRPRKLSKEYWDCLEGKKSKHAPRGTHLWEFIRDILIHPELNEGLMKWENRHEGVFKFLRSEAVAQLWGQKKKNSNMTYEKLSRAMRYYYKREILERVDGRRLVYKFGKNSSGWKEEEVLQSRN
# In short: as §1
# [18] = target: CRX (Homo sapiens, UniProt O43186 1-299); settings: protein: recombinant; tags: N-terminal GST; dsDNA, one strand shown
# Chain of CRX (O43186 whole entry): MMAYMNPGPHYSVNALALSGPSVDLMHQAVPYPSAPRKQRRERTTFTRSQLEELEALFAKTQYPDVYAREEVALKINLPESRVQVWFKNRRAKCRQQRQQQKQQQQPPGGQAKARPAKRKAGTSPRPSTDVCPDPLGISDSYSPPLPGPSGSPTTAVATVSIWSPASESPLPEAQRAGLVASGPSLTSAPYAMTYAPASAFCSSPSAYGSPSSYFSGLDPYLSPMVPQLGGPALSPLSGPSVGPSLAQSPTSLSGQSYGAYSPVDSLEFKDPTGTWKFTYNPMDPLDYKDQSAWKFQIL
# In short: as §1
# [19] = target: ETV1 (Homo sapiens, UniProt P50549 1-477); settings: protein: recombinant; tags: N-terminal GST; dsDNA, one strand shown
# Chain of ETV1 (P50549 whole entry): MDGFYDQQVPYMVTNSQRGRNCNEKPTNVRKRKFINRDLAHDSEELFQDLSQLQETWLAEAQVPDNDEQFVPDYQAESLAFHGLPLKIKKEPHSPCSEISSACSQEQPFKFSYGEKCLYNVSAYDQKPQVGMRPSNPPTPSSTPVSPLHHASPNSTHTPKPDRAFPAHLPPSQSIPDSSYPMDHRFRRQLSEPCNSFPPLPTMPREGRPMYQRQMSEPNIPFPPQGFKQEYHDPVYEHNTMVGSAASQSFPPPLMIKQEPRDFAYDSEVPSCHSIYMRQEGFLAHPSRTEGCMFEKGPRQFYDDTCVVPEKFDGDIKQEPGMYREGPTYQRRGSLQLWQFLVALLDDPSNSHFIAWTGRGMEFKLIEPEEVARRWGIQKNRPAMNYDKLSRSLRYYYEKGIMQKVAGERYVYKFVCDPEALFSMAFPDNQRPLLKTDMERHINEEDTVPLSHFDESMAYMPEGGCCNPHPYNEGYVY
# In short: as §1
sequence,measurement,setting,value
TATTGT,binding signal,[1],"1.27 fold enrichment (6-mer frequency, TF over GST control)"
same,binding signal,[2],"1.32 fold enrichment (6-mer frequency, TF over GST control)"
same,binding signal,[3],"1.29 fold enrichment (6-mer frequency, TF over GST control)"
same,binding signal,[4],"1.3 fold enrichment (6-mer frequency, TF over GST control)"
same,binding signal,[5],"1.28 fold enrichment (6-mer frequency, TF over GST control)"
same,binding signal,[6],"1.23 fold enrichment (6-mer frequency, TF over GST control)"
same,binding signal,[7],"1.19 fold enrichment (6-mer frequency, TF over GST control)"
same,binding signal,[8],"1.28 fold enrichment (6-mer frequency, TF over GST control)"
same,binding signal,[9],"1.53 fold enrichment (6-mer frequency, TF over GST control)"
same,binding signal,[10],"1.26 fold enrichment (6-mer frequency, TF over GST control)"
same,binding signal,[11],"1.33 fold enrichment (6-mer frequency, TF over GST control)"
same,binding signal,[12],"1.27 fold enrichment (6-mer frequency, TF over GST control)"
same,binding signal,[13],"1.45 fold enrichment (6-mer frequency, TF over GST control)"
same,binding signal,[14],"1.24 fold enrichment (6-mer frequency, TF over GST control)"
same,binding signal,[15],"1.36 fold enrichment (6-mer frequency, TF over GST control)"
same,binding signal,[16],"1.32 fold enrichment (6-mer frequency, TF over GST control)"
same,binding signal,[17],"1.23 fold enrichment (6-mer frequency, TF over GST control)"
same,binding signal,[18],"1.47 fold enrichment (6-mer frequency, TF over GST control)"
same,binding signal,[19],"1.25 fold enrichment (6-mer frequency, TF over GST control)"
